Sampled rows, rich in hits. Any-hit rate of the full collection: about 6.9%.
IL1B secr inh: inhibitors of inflammasome signaling (IL-1 beta secretion). THP-1 LPS/ATP IL-1B secretion, AlphaLISA, 16 h; active compounds read low. activity change, % at 57.5 µM. 4.7% of 360,000 active. AID 743279; in the data active = activity change below about -50%; inconclusive = mostly about -30% to -49%; note: % is set by controls: 0 for no effect and ±100 for the full control effect
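Secreted IL-1B measured by AlphaLISA bead assay after 16 h compound exposure of THP-1 cells; compounds (final up to 57.5 uM) added 1 h before LPS (250 ng/mL) and ATP (1.25 mM) stimulation; lower signal means less secretion.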
Vif-A3G inh: inhibitors of Vif-APOBEC3G interaction; HeLa A3G-eYFP + Vif (tagged APOBEC3G with the HIV-1 protein that degrades it), YFP fluorescence, overnight; Potency, µM (titrated, usually from 46.1 µM), for inactives: top-dose activity, negative = active, most hits filed as inhibitors; 0.076% of 410,000 active; AID 602310; note: potency is the fitted concentration of half-maximal effect; % is set by controls: 0 for no effect and ±100 for the full control effect; nearly all actives have a fitted effect of over 60% in size
Target sequence (Q9HC16 whole entry, looked up): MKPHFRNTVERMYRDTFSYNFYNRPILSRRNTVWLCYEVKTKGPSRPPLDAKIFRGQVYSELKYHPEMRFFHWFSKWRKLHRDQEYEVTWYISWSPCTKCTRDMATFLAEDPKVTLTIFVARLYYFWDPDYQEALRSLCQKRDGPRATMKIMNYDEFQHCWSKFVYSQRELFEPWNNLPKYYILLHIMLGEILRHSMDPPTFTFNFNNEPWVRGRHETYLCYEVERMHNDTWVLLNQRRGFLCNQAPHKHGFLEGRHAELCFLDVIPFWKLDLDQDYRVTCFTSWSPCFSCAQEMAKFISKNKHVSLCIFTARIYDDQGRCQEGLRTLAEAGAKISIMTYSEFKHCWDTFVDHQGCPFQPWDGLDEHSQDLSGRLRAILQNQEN
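HeLa cells stably expressing Vif and C-terminally eYFP-tagged A3G, seeded overnight at 37 deg C, then exposed to compound by pintool overnight at 37 deg C. Rise in yellow fluorescence (Ex 488/Em 500-530, Acumen) marks blocked Vif-driven A3G degradation.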
MCF10A rerep: DNA re-replication induction in MCF 10a cells; Potency, µM (doses to about 46.1 µM), inactives show at the highest dose activity, positive = re-replication, most hits filed as activators; 2.9% of 350,000 active; MCF 10A DNA re-replication, Hoechst nuclear intensity, 48 h; note: potency is the fitted concentration of half-maximal effect; % of control where 0% means no effect; nearly all actives have a fitted effect of over 50% in size
Giardia killer: kills Giardia lamblia; Giardia lamblia trophozoite viability; activity change, % at 7.66 µM, hits read low; 0.15% of 340,000 active; in the data active = activity change below about -80%; inconclusive = between about -30% and that limit;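 note: parasites exposed to compound for two days anaerobically before the ATP read; % is set by controls: 0 for no effect and ±100 for the full control effect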
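Trophozoite viability was measured as ATP-dependent luminescence, read 15-30 min after reagent addition. Before that, parasites at 100 cells/well were exposed to compounds for 48 h, anaerobically, at 37 deg C.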
SW480 rerep: inducers of DNA re-replication in SW480 colon cancer cells; SW480 DNA re-replication, Hoechst DNA content imaging, 48 h; Potency, µM (doses to about 46.1 µM), for the others: at the highest dose re-replication activation, actives largely listed as activators; 1.8% of 340,000 active; note: potency is the fitted concentration of half-maximal effect; % of control where 0% means no effect; nearly all actives have a fitted effect of over 55% in size
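First, 250 cells per well were seeded. Next, compound or vehicle (23 nL) was pinned in, plates sat 48 hr at 37 C. Finally Hoechst was added for 40 min before fluorescence scanning.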
Vif-APOBEC3F blk: inhibitors of Vif-A3F interaction; Potency, µM (titrated, usually from 46.1 µM), inactives show top-dose activity, negative = active; 0.2% of 390,000 active; HeLa A3F-eYFP + Vif (tagged APOBEC3F with the HIV-1 protein that degrades it), YFP fluorescence increase; note: potency is the fitted concentration of half-maximal effect; % of control where 0% means no effect; nearly all actives have a fitted effect of over 65% in size
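HeLa cells stably expressing A3F-eYFP plus Vif, plated and incubated overnight at 37 deg C, then exposed to compounds overnight at 37 deg C. Blocked degradation read as raised yellow fluorescence (Ex 488/Em 500-530).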
Numbers without * were called inactive. Unless noted, calls come from the whole dose curve; as a rule, active = well fitted curve in the direction sought with a large enough effect; inconclusive = small, poorly fitted or top-dose-only effect, or another doubt; inactive = no such curve, though single readings can be large; an effect the other way counts as inactive or inconclusive.

What do the screens show for `N#C/C(=C\Nc1ccccc1O)c1nc2ccccc2o1`?
IL1B secr inh: -69.7*; Vif-A3G inh: inconclusive; MCF10A rerep: inconclusive; Giardia killer: -22.2; SW480 rerep: -0.6%; Vif-APOBEC3F blk: 6.0%

What do the screens show for `CCCn1cnc2cc(NCc3ccc(Br)cc3)ccc21`?
IL1B secr inh: -83.3*; Vif-A3G inh: -4.1%; MCF10A rerep: inconclusive; Giardia killer: -3.3; SW480 rerep: -3.7%; Vif-APOBEC3F blk: -5.3%

Results for CCCCNC(=O)Nc1nc2ccccc2s1 ?
IL1B secr inh: -78.0*; Vif-A3G inh: -3.2%; MCF10A rerep: -1.4%; Giardia killer: 15.3; SW480 rerep: -13.1%; Vif-APOBEC3F blk: 2.1%

How did CCOc1ccc(NC(=S)N(Cc2ccc(N(C)C)cc2)Cc2ccco2)cc1 do in these assays?
IL1B secr inh: -19.1; Vif-A3G inh: 2.1%; MCF10A rerep: 19.2%; Giardia killer: -22.6; SW480 rerep: 10.4%; Vif-APOBEC3F blk: -1.7%

How did CCOC(=O)c1sc2nccc(N(C)C)c2c1N=CNOCc1c(F)cccc1Cl do in these assays?
IL1B secr inh: -3.2; Vif-A3G inh: 2.5%; MCF10A rerep: 14.6µM*; Giardia killer: 9.6; SW480 rerep: inconclusive; Vif-APOBEC3F blk: 1.6%

How did CCOC(=O)N1CCN(CC(O)COc2ccccc2C(C)C)CC1 (centres undefined) do in these assays?
IL1B secr inh: -9.7; Vif-A3G inh: -1.2%; MCF10A rerep: -1.4%; Giardia killer: -11.5; SW480 rerep: 10.0%; Vif-APOBEC3F blk: -1.3%

What do the screens show for `COc1ccc(NC(=O)c2cccc(NC(=O)C(C)C)c2)c([N+](=O)[O-])c1`?
IL1B secr inh: 1.4; Vif-A3G inh: 1.0%; MCF10A rerep: -5.3%; Giardia killer: 0.4; SW480 rerep: -5.2%; Vif-APOBEC3F blk: -2.6%

Results for CC1=C/C(=C\c2ccc(N(C)C)cc2)c2ccccc21 ?
Vif-A3G inh: 0.9%

What do the screens show for `Cc1ccc2cccc(N=Cc3c(C)[nH]n(-c4ccccc4)c3=O)c2n1`?
IL1B secr inh: 20.8; Vif-A3G inh: -12.9%; MCF10A rerep: 1.8%; Giardia killer: 9.5; SW480 rerep: 7.31µM*; Vif-APOBEC3F blk: inconclusive

What do the screens show for `Cc1nn2c(=O)cc(COC(=O)c3ccc(NC(=O)c4cccc(Br)c4)cc3)nc2s1`?
Vif-A3G inh: -2.3%; Vif-APOBEC3F blk: 0.0%

How did Cc1cccc(-c2nc(Nc3cccc(O)c3)c3ccccc3n2)c1 do in these assays?
IL1B secr inh: 0.0; Vif-A3G inh: -5.0%; MCF10A rerep: 20.6µM*; Giardia killer: -22.3; SW480 rerep: 8.4%; Vif-APOBEC3F blk: 5.2%

Results for Nc1c(-c2cccc(Cl)c2)cnn1-c1cccc(C(F)(F)F)c1 ?
IL1B secr inh: -61.4*; Vif-A3G inh: 2.1%; MCF10A rerep: 10.8%; Giardia killer: 8.6; SW480 rerep: 3.3%; Vif-APOBEC3F blk: 6.0%

Results for O=C(CCN1CCC(c2ccccc2)C1)c1ccccc1 (centres undefined) ?
IL1B secr inh: 2.5; Vif-A3G inh: 0.5%; MCF10A rerep: inconclusive; Giardia killer: -12.8; SW480 rerep: inconclusive; Vif-APOBEC3F blk: -6.1%

Results for O=C(Nc1ccc(NC(=O)c2cccs2)cc1)c1ccc(Cl)cc1 ?
Vif-A3G inh: -1.1%; Vif-APOBEC3F blk: 2.7%

How did COc1ccccc1N1CCN(C(=O)c2nc(SC)ncc2Cl)CC1 do in these assays?
Vif-A3G inh: inconclusive; Vif-APOBEC3F blk: -1.3%

Results for COc1ccccc1C(=O)Nc1cccc(OCc2cc(=O)n3ccccc3n2)c1 ?
Vif-A3G inh: -1.9%; Vif-APOBEC3F blk: 2.7%
